FLuc modulator: inhibits or activates purified firefly luciferase, miR-21 counter-screen. P08659. purified FLuc, Km substrates, luminescence inhibition. Potency, µM (top dose mostly 57.5 µM), without a hit: top-dose activity change, negative = inhibition, usual class: inhibitors. 6.9% of 360,000 active. AID 588342;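 also: plate controls were vehicle for no effect and reference inhibitor for full effect; nearly all actives have a fitted effect of over 55% in size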
Target sequence (P08659 whole entry, looked up): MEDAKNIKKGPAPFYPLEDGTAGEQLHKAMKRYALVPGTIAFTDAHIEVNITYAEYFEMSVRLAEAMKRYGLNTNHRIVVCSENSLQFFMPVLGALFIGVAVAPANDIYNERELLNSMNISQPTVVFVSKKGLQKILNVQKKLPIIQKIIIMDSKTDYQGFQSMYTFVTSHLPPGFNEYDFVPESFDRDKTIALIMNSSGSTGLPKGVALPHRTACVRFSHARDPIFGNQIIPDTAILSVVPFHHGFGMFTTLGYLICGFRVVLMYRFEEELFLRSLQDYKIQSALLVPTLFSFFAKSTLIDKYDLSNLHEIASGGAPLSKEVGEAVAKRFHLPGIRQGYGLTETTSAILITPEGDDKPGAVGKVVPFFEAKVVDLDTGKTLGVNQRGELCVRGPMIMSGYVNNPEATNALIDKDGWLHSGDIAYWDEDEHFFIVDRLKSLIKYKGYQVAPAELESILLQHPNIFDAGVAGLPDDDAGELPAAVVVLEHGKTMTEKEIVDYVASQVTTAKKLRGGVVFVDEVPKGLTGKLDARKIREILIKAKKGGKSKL
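Biochemical qHTS of compounds, final roughly 60 µM downward over six points, against 10 nM purified firefly luciferase using Km concentrations of substrates (10 uM D-luciferin, 10 uM ATP) in Tris acetate pH 7.5 buffer; luminescence output.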
NPC1 prom act: activates the NPC1 promoter. Potency, µM (highest dose often 9.22 µM), without a hit: at the highest dose activation, actives largely listed as activators. 2.4% of 320,000 active. Huh7 NPC1 promoter luciferase reporter, 24 h; also: % of control where 0% means no effect; nearly all actives have a fitted effect of over 60% in size
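In 1536-well qHTS, Huh7 cells harboring an NPC1 promoter–luciferase construct received compound for 24 h; activation was quantified by luminescence following luciferase reagent addition.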
ELG1 genotoxic: genotoxicity induction in ELG1-luciferase HEK293T cells | Potency, µM (highest dose often 46 µM), for inactives: top-dose activity change, positive = activation, hits mostly activators | AID 504466 | HEK293T ELG1-luciferase reporter, luminescence, 16 h | 1.3% of 330,000 active; also: % of control where 0% means no effect; nearly all actives have a fitted effect of over 60% in size
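Step 1: seed 2,000 HEK293T ELG1-luciferase cells per well. Step 2: add compound or DMSO, incubate 16 hr at 37 °C. Step 3: ONE-Glo, 30 min at room temperature, read luminescence.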
SMN2 splice up: SMN2 splice variant enhancement; HEK293 SMN2-luciferase splicing reporter, luminescence, 30-36 h; Potency, µM (highest dose often 46.1 µM), for the others: at the top dose activity change, positive = activation, usual class: activators; 2.8% of 210,000 active; AID 1458; also: % of control where 0% means no effect; nearly all actives have a fitted effect of over 55% in size
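qHTS luciferase splicing reporter: luminescence rises when SMN2 exon 7 is included in transfected HEK293 cells. Compound exposure lasted 30-36 h at 37C, with 4.5 mM final sodium butyrate as control, followed by a ONE-Glo read.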
Rab9 promoter act: activators of Rab9 promoter; Huh7 Rab9 promoter-luciferase reporter, luminescence, 24 h; Potency, µM (doses to about 9.22 µM), for inactives: at the top dose activation, negative = inhibition, most hits filed as activators; 2.8% of 320,000 active; AID 485297; also: % of control where 0% means no effect; nearly all actives have a fitted effect of over 60% in size
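Rab9 promoter-driven luciferase in stably transfected Huh7 cells; 1500 cells/well rested 2 h, exposed to compound in DMSO for 24 h at 37 °C, 5% CO2. Luminescence read 10 min after adding luciferase reagent at ambient temperature.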
ELG1 DNA repair: inhibitors of ELG1-dependent DNA repair in HEK293T cells. 2.3% of 330,000 active. Potency, µM (highest dose often 46.1 µM), for inactives: top-dose activity change, negative = inhibition, usual class: inhibitors. HEK293T ELG1-luciferase reporter, luminescence, 16 h; DNA damage induced by 5-fluorouridine; also: % is scaled to controls: 0 for no effect and ±100 for the full control effect; nearly all actives have a fitted effect of over 55% in size
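Quantitative HTS, concentration-response format. 2,000 cells/well co-treated with 5-fluorouridine and compound, 16 hr in 5% CO2 at 37 °C; ONE-Glo luminescence read after 30 min.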
Numbers without * were called inactive; ? = inconclusive; . = no result given; [ ] = dose if it differs, or a comment. Rows were chosen to be rich in hits. Some 9.2% of all compounds tested hit in one or more screens of this group. Calls follow the shape of the dose curve; as a rule, active = well fitted curve in the direction sought with a large enough effect; inconclusive = small, poorly fitted or top-dose-only effect, or another doubt; inactive = no such curve, though single readings can be large; an effect the other way counts as inactive or inconclusive. Potency is read from the fitted curve at half-maximal effect.

SMILES | FLuc modulator | NPC1 prom act | ELG1 genotoxic | SMN2 splice up | Rab9 promoter act | ELG1 DNA repair
COc1ccc(/C=C\c2nc(=O)c3ccccc3o2)cc1 | 3.8µM* | ? | ? | . | ? | ?
O=C(O)Cn1cc(/C=C2\SC(=O)N(c3ccccc3)C2=O)c2ccccc21 | 12µM* | -1% | 7% | 1% | 0% | ?
Cc1ccccc1-c1nc(-c2ccc(Br)o2)no1 | 3.4µM* | 1.8µM* | ? | . | 2.2µM* | ?
Cc1nc2ccccn2c1C(=O)N/N=C/c1ccc([N+](=O)[O-])cc1 | 2% | 2% | 1% | . | -13% | -1%
Cc1nc(N(CCO)C2CCCCC2)c2nnn(Cc3ccccc3)c2n1 | -2% | 1% | 2% | . | -12% | ?
O=C(C1CCC1)N1CCc2cc(S(=O)(=O)N3CCN(c4ccccn4)CC3)ccc21 | -2% | -1% | -2% | -40% | -6% | 18µM*
CCn1c(C)nc2cc(C(=O)NNC(=S)Nc3ccccc3Cl)ccc21 | 17µM* | ? | ? | ? | ? | ?
CCOC(=O)C1CCCN(S(=O)(=O)c2cc(OCC(=O)NC3CCCCC3)c(C)cc2Cl)C1 (stereo not given) | 5% | 0% | -8% | -49% | -6% | 21µM*
CC(=O)c1c(C(C)=O)c(C)n(-c2ccc(O)cc2)c1C | 5% | . | . | -9% | . | .
CC1=C(C(=O)Nc2ccc(Cl)cc2)C(C(C)C)n2nc(SCc3cccc(C)c3)nc2N1 (stereo not given) | 0% | . | . | 12% | . | .
COc1ccc(/C=C2\CCc3ccccc3C2=O)cc1CN1CCOCC1 | 7.6µM* | 2% | ? | . | -1% | ?
O=C(c1ccco1)N1CCC2(CC1)CN(C(c1ccccc1)c1ccccc1)C2 | . | . | . | -17% | . | .
CCN(CC(=O)Nc1ccc2c(c1)OCCO2)C(=O)/C=C/c1ccc(OC)c(OC)c1 | 0% | -5% | 3% | . | 1% | 4%
CCNC(=O)C1CCN(c2nnc(C)c3c(C)n(-c4ccc(OC)cc4)nc23)CC1 | -1% | . | . | . | . | .
C=CCn1c(=O)/c(=C/c2ccc(Cl)cc2)s/c1=C(/C#N)c1nnc2n1CCCCC2 | 4% | -3% | -33% | 12% | 0% | 21µM*
O=c1[nH]c2ccccc2c2nc3ccccn3c12 | 17µM* | ? | ? | 14% | ? | ?
CCC(C)Nc1nc(N)c([N+](=O)[O-])c(Nc2cc(OC)ccc2OC)n1 (stereo not given) | 6% | -3% | -1% | . | -3% | 23µM*
O=S(=O)(c1ccc(N2CCN(Cc3ccc4c(c3)OCO4)CC2)nc1)N1CCOCC1 | -1% | -4% | -10% | -32% | -2% | ?
O=C(O)c1cccc(NC(=O)c2cccc(S(=O)(=O)Nc3cccc([N+](=O)[O-])c3)c2)c1 | ? | 2% | 0% | . | 4% | 14%
COc1ccc(NC(=O)Nc2ccc3nonc3c2)cc1 | ? | ? | 3% | . | 3.5µM* | ?
O=C(O)c1ccccc1N/N=C/C1=C(N2CCOCC2)C(=C\c2ccccc2)/CC1 | ? | 4% | -3% | . | -2% | ?
CC(C)(C)NS(=O)(=O)c1ccc(NC(=O)CS(=O)(=O)Cc2ccccc2)cc1 | 4% | -4% | -2% | . | -2% | 0%
Cc1nc(-c2ccccc2)nc2[nH]ccc(=O)c12 | 12µM* | 30% | ? | ? | ? | ?
COc1ccc(-c2nc(CSCC(=O)N3CCN(c4ccccc4F)CC3)c(C)o2)cc1 | -18% | . | . | -65% | . | .
COc1ccc(Cn2c(C(=O)O)c(CNCC(C)c3ccccc3)c3ccc(OC)cc32)cc1 (stereo not given) | -7% | . | . | . | . | .
COCCNC(=O)C(c1cccnc1)N(Cc1ccc(C)cc1)C(=O)Cn1nnc2ccccc21 (stereo not given) | 1% | -2% | -1% | -2% | -3% | 9%
COc1ccc(N=Nc2ccc(O)c3ncccc23)cc1 | -14% | -5% | 4.6µM* | . | -33% | 2%
Nc1c(C(=O)N/N=C/c2cccnc2)oc2nc(-c3ccco3)cc(-c3ccco3)c12 | -10% | -1% | -8% | . | -5% | 2.9µM*
O=C(Nc1ccccc1N1CCOCC1)c1cc(-c2ccncc2)nc2ccccc12 | -3% | -3% | -12% | -6% | -6% | 15µM*
